Measurements taken from PubChem BioAssay (EPA / NIEHS).
Calls of active or inactive are those of the source. Rule for the calls: active = hit-call score of the fitted dose curve at least 0.9, where 1 is the maximum; inactive = score below 0.9.

assay: CCTE_Shafer_MEA_acute_per_network_burst_spike_number_mean: CCTE's Neural Acute Assay for Average Number of Spikes in a Network Burst, Shafer Lab (AID 2284019);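 for AC50: curve fitted for loss of signal so actives reduce spikes per network burst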
In short: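 Percent change from baseline in mean spikes per network burst, spikes detected at 8x rms noise. Each compound at 0.03-40 uM in at least three wells of rat cortical cultures, recorded 40 min before and 40 min during exposure.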

| SMILES | outcome | AC50 |
| --- | --- | --- |
| OCCCCO | inactive | – |
| N#Cc1cccnc1 | inactive | – |
| Cc1ccccc1OP(=O)(Oc1ccccc1C)Oc1ccccc1C | inactive | – |
| CCCCOC(=O)COC(=O)c1ccccc1C(=O)OCCCC | inactive | – |
| Cc1cc(C(F)(C(F)(F)F)C(F)(F)F)ccc1NC(=O)c1cccc(I)c1C(=O)NC(C)(C)CS(C)(=O)=O | – | 5870 nM (active) |
| CN(C)C(=S)S | inactive | – |
| Oc1ccc(Cc2ccc(O)cc2)cc1 | inactive | – |
| CC1(C)[C@H](C(=O)O[C@H](C#N)c2cccc(Oc3ccccc3)c2)[C@@H]1/C=C(\Cl)C(F)(F)F | – | 553 nM (active) |
| CS(=O)(=O)c1ccc(C(=O)C2C(=O)CCCC2=O)c(Cl)c1COCC(F)(F)F | inactive | – |
| Oc1cc(Cl)c(Cl)cc1Cl | inactive | – |
| O=C(Cc1ccccc1)OCCc1ccccc1 | inactive | – |
| CC(C)(C)c1ccccc1O | inactive | – |
| Clc1cccc(Cl)c1Cl | inactive | – |
| CCCCCCCCCCCCc1cccc(S(=O)(=O)O)c1 | inactive | – |
| CC(C)[C@@H](Nc1ccc(C(F)(F)F)cc1Cl)C(=O)OC(C#N)c1cccc(Oc2ccccc2)c1 (stereo not given in full) | – | 415 nM (active) |

assay: CCTE_Shafer_MEA_acute_network_burst_percentage: CCTE's Neural Acute Assay for Percentage of Network Bursts, Shafer Lab (AID 2284022);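 note: curves fitted for loss so actives lower network burst percentage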
In short: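 Rat primary cortical neuron networks on 48-well MEA plates, DIV 13 or 15, treated acutely with compound (0.03-40 uM, at least three wells). Percent of spikes within network bursts compared between 40-min recordings before and during exposure at 37 C, expressed as percent change.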

| SMILES | outcome | AC50 |
| --- | --- | --- |
| OCCCCO | inactive | – |
| N#Cc1cccnc1 | inactive | – |
| Cc1ccccc1OP(=O)(Oc1ccccc1C)Oc1ccccc1C | inactive | – |
| CCCCOC(=O)COC(=O)c1ccccc1C(=O)OCCCC | inactive | – |
| Cc1cc(C(F)(C(F)(F)F)C(F)(F)F)ccc1NC(=O)c1cccc(I)c1C(=O)NC(C)(C)CS(C)(=O)=O | inactive | – |
| CN(C)C(=S)S | inactive | – |
| Oc1ccc(Cc2ccc(O)cc2)cc1 | inactive | – |
| CC1(C)[C@H](C(=O)O[C@H](C#N)c2cccc(Oc3ccccc3)c2)[C@@H]1/C=C(\Cl)C(F)(F)F | – | 551 nM (active) |
| CS(=O)(=O)c1ccc(C(=O)C2C(=O)CCCC2=O)c(Cl)c1COCC(F)(F)F | inactive | – |
| Oc1cc(Cl)c(Cl)cc1Cl | inactive | – |
| O=C(Cc1ccccc1)OCCc1ccccc1 | inactive | – |
| CC(C)(C)c1ccccc1O | inactive | – |
| Clc1cccc(Cl)c1Cl | inactive | – |
| CCCCCCCCCCCCc1cccc(S(=O)(=O)O)c1 | inactive | – |
| CC(C)[C@@H](Nc1ccc(C(F)(F)F)cc1Cl)C(=O)OC(C#N)c1cccc(Oc2ccccc2)c1 (stereo not given in full) | – | 564 nM (active) |
